# Experimental data from PubChem BioAssay (EPA / NIEHS).
# Records with an inconclusive call do not appear. Active and inactive are the calls of the source. The calls were made as follows: active = hit-call score of the fitted dose curve at least 0.9, where 1 is the maximum; inconclusive = response in the unintended direction; inactive = score below 0.9.
# Target: Hepatocyte nuclear factor 4-alpha (Homo sapiens) (UniProt P41235)
# Assay: ATG_HNF4a_TRANS: Attagene TRANS-FACTORIAL HepG2 Assay for human Hepatocyte Nuclear Factor 4 alpha (HNF4a) (AID 2282982)
# Details: HepG2 HNF4a transactivation reporter, mRNA readout
# Procedure: ATG_TRANS is a cell-based, multiplexed-readout assay that uses HepG2, a human liver cell line, with measurements taken at 24 hours after chemical dosing in a 24-well plate.ATG_HNF4a_TRANS is one of 30 assay component(s) measured or calculated from the ATG_TRANS assay. It is designed to make measurements of mRNA induction, a form of inducible reporter, as detected with fluorescence intensity signals by Reverse transcription polymerase chain reaction (RT-PCR) and Capillary electrophoresis technology.Data from the assay component ATG_HNF4a_TRANS was analyzed into 1 assay endpoint. This assay endpoint, ATG_HNF4a_TRANS, was analyzed in the positive analysis fitting direction relative to DMSO as the negative control and baseline of activity. Using a type of inducible reporter, measures of mRNA for gain-of-signal activity can be used to understand the reporter gene at the transcription factor-level as they relate to the gene HNF4A. Furthermore, this assay endpoint can be referred to as a primary readout, because this assay has produced multiple assay endpoints where this one serves a reporter gene function. To generalize the intended target to other relatable targets, this assay endpoint is annotated to the nuclear receptor intended target family, where the subfamily is orphan.
# Human liver HepG2 cells are transiently transfected with multiple reporter transcription units (MRTUs) in 6-well plates using FuGene 6 reagent (Roche; 3 ml FuGene/1 mg DNA). The MRTU constructs are regulated by a cis-regulating element (promoter). […] A major difference between the CIS and TRANS system is that in CIS activities of endogenous TFs are measured, whereas the TRANS assay evaluates changes in activities of exogenous, chimeric NR-Gal4 proteins. […] At the end of 24 hour incubation, total RNA was isolated using TriZol reagent (Invitrogen). The isolated RNA is then reverse-transcribed using oligo(dT) primer and Mo-MLV reverse transcriptase (Invitrogen) with DNAse I (Ambion) treatment for 30 min. The one-tenth of the produced cDNA was amplified by PCR using Taq DNA polymerase (Invitrogen) and two reporter sequence-specific primers. The PCR products were fluorescently labeled by primer extension with 6-arboxyfluorescein (6-FAM) 5'-labeled reporter sequence-specific primer (2 min at 95 C, 20 s at 68 C and 10 min at 72 C) and these products were digested with 5U of HpaI (New England Biolabs) for 2h at 37 C. The fragments were purified using Qiaquick PCR columns (Qiagen), analyzed on an ABI 3130xL genetic analyzer (Applied Biosystems) with peak positions identified by using a set of X-rhodamine (ROX)-labeled MapMarker1000 molecular weight standards (BioVentures). The raw capillary electrophoresis data was processed using Attagraph software (Attagene).
# Sequence of Hepatocyte nuclear factor 4-alpha (Homo sapiens) (P41235 whole entry, looked up): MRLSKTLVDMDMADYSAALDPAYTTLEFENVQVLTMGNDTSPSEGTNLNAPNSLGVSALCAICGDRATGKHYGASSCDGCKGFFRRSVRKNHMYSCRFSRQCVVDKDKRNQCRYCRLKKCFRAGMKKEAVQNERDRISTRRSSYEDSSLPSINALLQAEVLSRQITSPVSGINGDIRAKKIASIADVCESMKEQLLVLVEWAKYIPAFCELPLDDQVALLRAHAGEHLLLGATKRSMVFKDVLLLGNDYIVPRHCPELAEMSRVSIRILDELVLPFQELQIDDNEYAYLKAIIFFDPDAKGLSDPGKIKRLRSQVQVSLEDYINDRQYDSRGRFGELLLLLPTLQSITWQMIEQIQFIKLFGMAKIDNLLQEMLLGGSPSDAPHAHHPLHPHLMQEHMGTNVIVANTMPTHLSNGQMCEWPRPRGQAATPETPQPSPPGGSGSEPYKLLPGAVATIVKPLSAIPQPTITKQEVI
row,SMILES,outcome
1,C=CC(=O)OC,inactive
2,O=C=Nc1ccccc1,inactive
3,C[N+](C)=CCl,inactive
4,COc1ccc(CO)cc1,inactive
5,CC1(C)CC(=O)CC(C)(C)N1[O],inactive
6,c1cc(OCC2CO2)ccc1Cc1ccc(OCC2CO2)cc1 (stereo not given),inactive
7,CCc1cc(C)cc(CC)c1-c1c(OC(=O)C(C)(C)C)n2n(c1=O)CCOCC2,inactive
8,SCc1ccco1,inactive
9,N#Cc1cccc(C#N)c1,inactive
10,O=C(CCN1CC1)OCC(CO)(COC(=O)CCN1CC1)COC(=O)CCN1CC1,inactive
11,S=c1[nH]c2ccccc2[nH]1,inactive
12,CCC(C)c1cc(C(C)(C)C)cc(-n2nc3ccccc3n2)c1O (stereo not given),inactive
13,CCC(C)(C)O,inactive
14,C=CC(=O)OCCCCOC(=O)C=C,inactive
15,CN(C)N,inactive
16,CC(C)C#N,inactive
17,O=[N+]([O-])c1ccc(Cl)cc1,inactive
18,CCC[N+](=O)[O-],inactive
19,CCOP(=O)(OCC)OCC,inactive
20,C=CC(=O)OCCO,inactive

row,SMILES,outcome
1,Clc1ccc(-c2ccccc2)cc1,inactive
2,[Cl][Sb]([Cl])[Cl],inactive
3,O=S(=O)(O)OOS(=O)(=O)O,inactive
4,O=C1C(Cl)=C(Cl)C(=O)C(Cl)=C1Cl,inactive
5,O=CNC(N1CCN(C(NC=O)C(Cl)(Cl)Cl)CC1)C(Cl)(Cl)Cl (stereo not given),inactive
6,O=C(O)CCl,inactive
7,N#Cc1cc(I)c(O)c(I)c1,inactive
8,CCCCOP(=O)(O)OCCCC,inactive
9,CN1C(=O)CCS(=O)(=O)C1c1ccc(Cl)cc1 (stereo not given),inactive
10,CCCCCc1cc(O)cc(O)c1,inactive
11,CC=Cc1ccc2c(c1)OCO2,inactive
12,O=P1(NCCCl)OCCCN1CCCl (stereo not given),inactive
13,c1ccc(Nc2ccc3ccccc3c2)cc1,inactive
14,CC(Cc1ccc(C(C)(C)C)cc1)CN1C[C@@H](C)O[C@@H](C)C1 (stereo not given in full),inactive
15,Cl/C=C\CCl,inactive
16,CC(C)(C)C(=O)CCl,inactive
17,CC(C)(c1cc(Cl)c(O)c(Cl)c1)c1cc(Cl)c(O)c(Cl)c1,inactive
18,ClC1=C(Cl)[C@]2(Cl)[C@@H]3[C@@H](Cl)[C@H](Cl)C[C@@H]3[C@@]1(Cl)C2(Cl)Cl,inactive
19,CCC1CCC(=O)O1 (stereo not given),inactive
20,C=C(Cl)CCl,inactive
